# Screens from PubChem.
# A selection: hits, their analogues and other compounds. The true share with any hit is near 3.2%.
# MEKK2mut PB1 HTS: MEK5 binding signal on mutant MEKK2 PB1, primary screen, biochemical, multiplex bead flow cytometry, Alexa488-MEK5. Alexa488-MEK5 binding to MEKK2 mutant. percent response, % at 10 µM. 0.35% of 290,000 active; in the data active = percent response above about 24%, passing the limit was not always enough
# SKN-1 inh: suppressors of acrylamide-induced Pgst-4::GFP reporter in worms, primary screen, SKN-1 inhibitor project, whole organism, uHTS, GFP/RFP fluorescence ratio, strain VP596. C. elegans VP596 Pgst-4::GFP/RFP ratio, 24 h. inhibition, % at 21.8 µM. 0.49% of 360,000 active;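 active = interference check ratio from 0.5 to 1.5 plus GFP to RFP signal ratio inhibition reaching or exceeding a fixed threshold, cut at about 30% in these data, passing the limit was not always enough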
# MEKK3 PB1 HTS: modulators of MEKK3-MEK5 PB1 binding, primary screen, biochemical, wildtype MEKK3, multiplex bead flow cytometry, Alexa488-MEK5; binding response (% of control), % at 10 µM; Mitogen-activated protein kinase kinase kinase 3 (Homo sapiens), Q99759; bead-based flow cytometry, Alexa488-MEK5 binding to MEKK3; actives lie on both sides; 0 = blocked by unlabeled MEK5, 100 = vehicle; 1.4% of 290,000 active;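 active = binding response more than 3 SD above or below the average of its plate-row segment, actives on both sides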;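 also: Alexa488 bead fluorescence after subtracting the streptavidin-only scavenger bead signal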
# Target sequence (Q99759 whole entry, looked up): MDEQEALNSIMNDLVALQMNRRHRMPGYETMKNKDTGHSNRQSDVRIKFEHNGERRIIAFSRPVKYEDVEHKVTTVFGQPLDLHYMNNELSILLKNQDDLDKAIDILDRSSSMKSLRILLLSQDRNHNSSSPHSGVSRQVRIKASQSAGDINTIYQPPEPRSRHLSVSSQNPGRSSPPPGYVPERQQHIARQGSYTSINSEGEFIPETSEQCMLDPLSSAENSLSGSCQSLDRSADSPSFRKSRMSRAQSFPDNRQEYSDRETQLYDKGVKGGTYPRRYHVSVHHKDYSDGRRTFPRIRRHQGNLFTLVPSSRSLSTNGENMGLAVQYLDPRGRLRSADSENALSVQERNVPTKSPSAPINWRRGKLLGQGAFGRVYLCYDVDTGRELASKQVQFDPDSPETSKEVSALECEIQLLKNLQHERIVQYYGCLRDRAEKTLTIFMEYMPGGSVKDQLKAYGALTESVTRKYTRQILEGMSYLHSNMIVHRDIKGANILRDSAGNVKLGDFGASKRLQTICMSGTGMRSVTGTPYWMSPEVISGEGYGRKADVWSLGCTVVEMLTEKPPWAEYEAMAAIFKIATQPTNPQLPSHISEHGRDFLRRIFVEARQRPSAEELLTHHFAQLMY
# NRP1-CendR mod: modulators of CendR peptide binding to NRP-1, primary screen, biochemical, fluorescence polarization, uHTS | Neuropilin-1 (Homo sapiens), O14786 | FAM-RPARPAR peptide binding to NRP-1 | inhibition, % at 25 µM | 0.85% of 360,000 active | AID 602438, 2012;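 active = inhibition or corrected inhibition above about 18%, plus a signal ratio from 0.5 to 1.5, limit read from the data, passing the limit was not always enough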
# MEKK2 WT-MEK5: modulators of MEK5 binding to wildtype MEKK2, primary screen, biochemical, multiplex bead flow cytometry, Alexa488-MEK5; Alexa488-MEK5 binding to MEKK2 WT; actives lie on both sides; binding response (% of control), % at 10 µM; 1.1% of 290,000 active; AID 1531, 2009; Mitogen-activated protein kinase kinase kinase 2 (Homo sapiens), Q9Y2U5; in the data active = binding response below about 67% or above about 130%
# MEKK2wt confirm: modulators of MEK5 binding to wildtype MEKK2, confirmation, biochemical, single concentration, multiplex bead flow cytometry; shares compounds with MEKK3 PB1 HTS; Alexa488-MEK5 binding to MEKK2 WT; actives lie on both sides; binding response (% of control), % at 10 µM; 2.4% of 5,900 active; in the data active = binding response below about 16% or above about 210%; inactive = in between
# MEKK2mut confirm: mutant MEKK2 PB1-MEK5 binding signal retest – biochemical, single concentration, multiplex bead flow cytometry, confirmation | shares compounds with MEKK3 PB1 HTS | Alexa488-MEK5 binding to MEKK2 mutant | percent response, % at 10 µM | 2% of 5,900 active; in the data active = percent response mostly above about 71%, no sharp cut-off; inactive = mostly below about 38%;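 also: higher means compound restores mutant binding toward wildtype level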
# MEKK3 confirm: MEKK3 wild-type PB1 binding to MEK5, inhibitors, confirmation, biochemical, bead multiplex flow cytometry, single concentration, wildtype | Alexa488-MEK5 binding to MEKK3; active compounds read low | AID 1894, 2009 | 1.8% of 5,900 active | shares compounds with MEKK3 PB1 HTS | binding response (% of control), % at 10 µM;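 active = binding response below 72% of control, or above a set upper limit, though filed actives all read lower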;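 also: 100% = DMSO only wells and 0% = binding blocked by excess unlabeled MEK5; lower values mean stronger disruption of MEK5 binding to MEKK3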
# * hit, by the source's call; · = no result shown; [ ] = dose if it differs, or a comment.
SMILES,MEKK2mut PB1 HTS,SKN-1 inh,MEKK3 PB1 HTS,NRP1-CendR mod,MEKK2 WT-MEK5,MEKK2wt confirm,MEKK2mut confirm,MEKK3 confirm
O=C1CCCc2c1sc1nc3n(c(=O)c21)CCCCC3,14.0,0.6,114.0,12.0,139.0*,97.0,-3.0,100.0
CCOC(=O)C1CCCN(Cc2cccs2)C1 (stereo not drawn),-18.0,9.4,1.0*[inhibitor],3.1,-3.0*[inhibitor],104.0,6.0,106.0
CC1(C)CC(=O)C([N+](=O)[O-])=C(NCCCC(=O)O)C1,-1.0,8.5,64.0*[inhibitor],-2.5,97.0,98.0,-3.0,100.0
Cc1ccc(Oc2nc(-c3ccccc3)ncc2S(C)(=O)=O)cc1,-62.0,-2.9,1.0*[inhibitor],-10.2,1.0*[inhibitor],102.0,3.0,104.0
OCCCCNCc1ccc(OCc2ccc(Cl)cc2Cl)cc1,34.0*,8.5,110.0,-9.5,169.0*,163.0,75.0*,108.0
COc1ccc2nc(C)cc(NCc3cccc(C(F)(F)F)c3)c2c1,16.0,11.7,104.0,10.3,154.0*,·,·,·
CCOC(=O)Cc1ccc(Nc2nc(NCCOC)nc3ccsc23)cc1,·,20.9,·,11.1,·,·,·,·
Cc1oncc1C(=O)N1CCCC(CO)(Cc2ccc(F)cc2F)C1 (stereo not drawn),-2.0,4.1,99.0,-2.4,101.0,·,·,·
C#CCOCCOCCOCCNc1nc(N2CCN(C(=O)[C@H](Cc3cc4ccccc4[nH]3)n3cc([C@@H](N)CC(C)C)nn3)CC2)nc(N2CCN(C(=O)[C@H](Cc3cc4ccccc4[nH]3)n3cc([C@@H](N)CC(C)C)nn3)CC2)n1,112.0*,6.5,118.0,5.2,258.0*,289.0*,132.0*,112.0
COc1ccc(CCn2c(NN=C3CCCCC3)nc3c2c(=O)[nH]c(=O)n3C)cc1,-9.0,11.8,65.0*[inhibitor],-7.7,57.0*[inhibitor],99.0,-1.0,97.0
COC(=O)C(C(=O)OC)c1ccccc1[N+](=O)[O-],6.0,-3.7,103.0,31.2*,112.0,·,·,·
CCN(CC)S(=O)(=O)c1ccc(C)c(NC(=O)CN2CCN(C)CC2)c1,-4.0,7.7,100.0,4.0,97.0,·,·,·
Cc1ccc(S(=O)(=O)N2[C@@H](c3ccc(C(C)(C)C)cc3)C(C(=O)O)=CC[C@H]2c2ccc(Cl)c(Cl)c2)cc1,·,8.1,·,-26.7,·,·,·,·
Cc1ccccc1NC(=O)COC(=O)CCc1ccccc1,-2.0,0.0,106.0,-10.3,106.0,·,·,·
Cc1cccc(NC(=O)CSCC(=O)Nc2ccccc2C(=O)NC2CC2)c1,·,16.6,·,-5.6,·,·,·,·
O=C(COC(=O)C12CC3CC(CC(C3)C1)C2)NCc1ccccc1,·,-13.6,·,15.6,·,·,·,·
CN1CCN(CCCNC(=O)c2ccc(/C=C3\Sc4ccccc4N(Cc4ccccc4F)C3=O)cc2)CC1,36.0,1.2,97.0,0.7,167.0*,190.0,62.0,110.0
Cc1ccc(CNC(=O)c2cnc(-c3ccccn3)nc2C(F)(F)F)cc1,8.0,19.6,108.0,14.3,112.0,·,·,·
O=C(Nc1ccc(F)c(Cl)c1)C1Cc2c(-c3ccccc3Oc3ccccc3)ccnc2O1 (stereo not drawn),·,5.1,·,-8.4,·,·,·,·
COc1ccc(Cl)cc1NS(=O)(=O)c1c(C)[nH]c(=O)[nH]c1=O,4.0,10.7,99.0,7.0,100.0,·,·,·
CC[n+]1c(/C=C(\C)SC)sc2ccccc21,0.0,8.2,94.0,-23.9,102.0,·,·,·
COc1ccc(Nc2cc(C)nc3c(C)cccc23)cc1OC,26.0*,-4.3,111.0,-4.0,116.0,109.0,6.0,105.0
c1ccc(NCc2ccccn2)cc1,6.0,4.6,138.0*,13.4,130.0,94.0,-7.0,96.0
COC(=O)C[C@@H]1C=C[C@H](NC(=O)c2cnccn2)[C@@H](CO)O1,·,-2.7,·,7.8,·,·,·,·
COCC(=O)O[C@]1(CCN(C)CCCc2nc3ccccc3[nH]2)CCc2cc(F)ccc2[C@@H]1C(C)C,19.0,4.1,118.0,-5.3,172.0*,136.0,21.0,107.0
SMILES,MEKK2mut PB1 HTS,SKN-1 inh,MEKK3 PB1 HTS,NRP1-CendR mod,MEKK2 WT-MEK5,MEKK2wt confirm,MEKK2mut confirm,MEKK3 confirm
COc1cccc(/C=N/NC(=O)C(=O)Nc2ccccc2OC(F)(F)C(F)F)c1,1.0,0.2,149.0*,-8.5,111.0,104.0,7.0,104.0
O=C(CC1C(=O)NCCN1CC1CCCCC1)NCc1ccc(Cl)cc1 (stereo not drawn),26.0,18.3,117.0,2.9,147.0*,118.0,12.0,106.0
Cc1ccc(S(=O)(=O)n2c3ccc(Cl)cc3c3nc(C)sc32)cc1,-1.0,22.7,150.0*,1.3,106.0,102.0,5.0,104.0
O=C(CN1CCN(Cc2ccccc2)CC1)NCCNc1ccc([N+](=O)[O-])cn1,-14.0,9.7,90.0,8.8,88.0,·,·,·
COc1ccc(NC(=O)N(Cc2cccs2)Cc2cc3cc4c(cc3[nH]c2=O)OCO4)cc1,1.0,·,137.0*,·,100.0,99.0,2.0,104.0
COc1cc2sc3cc(NCc4ccc5c(c4)OCO5)ccc3c(=O)c2cc1OC,·,11.5,·,-8.0,·,·,·,·
CCOc1ccc(-c2nc(C#N)c(N3CCN(C)CC3)o2)cc1,2.0,12.8,101.0,-6.1,104.0,·,·,·
Cc1cccc(NC(=O)CSc2nnc(-c3ccc(S(=O)(=O)N4CCCC4)cc3)o2)c1,-4.0,13.8,97.0,-15.2,100.0,·,·,·
Fc1cccc(Nc2ncnc3[nH]ncc23)c1,0.0,16.8,103.0,10.2,104.0,·,·,·
FC(F)(F)c1cccc(NC(=S)NCC(c2cccnc2)N2CCOCC2)c1 (stereo not drawn),0.0,-11.0,135.0*,-4.0,101.0,102.0,-7.0,102.0
Cc1cccc(C)c1OCc1n[nH]c(=S)n1-c1ccccc1,-11.0,0.1,75.0,13.1,78.0,·,·,·
CC[C@H](NC(=O)CC[C@H]1O[C@@H](n2cnc3c(NC(=O)c4ccccc4)ncnc32)[C@H](O)[C@@H]1O)c1ccccc1,·,-5.7,·,12.7,·,·,·,·
CCCCCCCCCCCCCCCCn1cc[n+](C)c1,76.0*,18.8,113.0,6.8,213.0*,148.0,17.0,100.0
